Hits are enriched below; roughly 2.1% of the tested compounds scored in any of these assays.
NR2F2 inh: NR2F2 transcriptional activity inhibitors, primary screen, cell-based, luciferase reporter, HEK293T, luminescence. HEK293T NGFI-A luciferase reporter. inhibition, % at 8.6 µM. 370,000 tested, 0.7% active. AID 686940, 2013;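 active = inhibition above a per-plate cutoff, mean inhibition of test wells between control levels plus 3 SD, cut at about 38% in these data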;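 note: cells cotransfected with COUP-TFII expression vector driving the NGFI-A reporter; 0% = median of COUP-TF2 test wells and 100% = reporter-only cells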
Target sequence (P24468 whole entry, looked up): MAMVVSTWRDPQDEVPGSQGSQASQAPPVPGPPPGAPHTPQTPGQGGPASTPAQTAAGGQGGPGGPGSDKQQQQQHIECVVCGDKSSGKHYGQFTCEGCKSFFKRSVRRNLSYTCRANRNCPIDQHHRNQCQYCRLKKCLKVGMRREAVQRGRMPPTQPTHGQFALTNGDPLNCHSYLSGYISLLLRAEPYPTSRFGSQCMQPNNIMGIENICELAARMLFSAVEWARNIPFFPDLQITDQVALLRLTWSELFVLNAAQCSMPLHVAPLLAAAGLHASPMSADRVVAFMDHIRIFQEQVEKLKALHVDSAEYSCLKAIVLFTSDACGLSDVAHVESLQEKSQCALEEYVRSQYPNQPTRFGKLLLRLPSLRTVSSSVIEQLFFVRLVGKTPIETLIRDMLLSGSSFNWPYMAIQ
aDG glyco act: activators of alpha-DG glycosylation, primary screen, uHTS, Pro5-aDG cells, AlphaScreen. activation, % at 10 µM. alpha-DG glycosylation AlphaScreen (IIH6); 0% Pro5, 100% B10-LARGE cell signal. 360,000 tested, 0.22% active. AID 624168, 2012;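 active = activation of at least 8% versus controls, or a plate z-score of at least 8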;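 note: Pro5 are CHO cells carrying HIG-tagged alpha-DG that lacks glycosylation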
Gli-Sufu block: Gli-Sufu pathway antagonists, primary screen, luciferase luminescence, Sufu-KO-LIGHT cells, uHTS | Sufu-KO-LIGHT fibroblasts, Gli luciferase reporter luminescence | inhibition, % at 5 µM | 340,000 tested, 0.74% active;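 active = inhibition above about 55%, limit read from the data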;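 note: 0% = DMSO-treated cells and 100% = wells with medium but no cells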
GalR3 antag: GalR3 antagonists in HEK293 cells, primary screen, cell-based, fluorescence readout. inhibition, % at 3 µM. 360,000 tested, 0.44% active. AID 651719, 2012. Galanin receptor type 3 (Homo sapiens), O60755. HEK293 GalR3-CNG cAMP membrane potential fluorescence; galR3 body fused to GalR1 C-terminus;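 active = inhibition above the screen-wide average plus 3 SD, cut at about 13% in these data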;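 note: forskolin and galanin both at EC90 stimulate the cells; cAMP rise reported by CNG channel membrane potential dye signal; 0% = forskolin plus galanin with DMSO and 100% = forskolin alone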
Env fusion inh: inhibitors of HIV-1 Env-driven cell-cell fusion, primary screen, HeLa-JRFL effector, CEM21 target cells, luciferase. inhibition, % at 12.3 µM. 360,000 tested, 1.1% active. AID 651610, 2012;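 active = mean replicate inhibition score of at least 50 and every replicate individually at or above 50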;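 note: 0% = plate neutral controls and 100% = maraviroc near 300 nM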
VP16 Luc counter: Gal4-VP16 luciferase reporter inhibitors, counter-screen for COUP-TFII antagonist project, cell-based, luminescence, HEK293; shares compounds with NR2F2 inh; inhibition, % at 8.5 µM; 2,500 tested, 25% active; AID 687007, 2013; in the data active = inhibition above about 13%
NR2F2 inh conf: NR2F2 transcriptional activity inhibitors, confirmation, cell-based, luciferase reporter, HEK293, triplicate. shares compounds with NR2F2 inh. HEK293 NGFI-A luciferase reporter, luminescence. 2,500 tested, 45% active. inhibition, % at 8.5 µM. AID 687008, 2013;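 active = mean inhibition over three repeats above a set limit taken from the earlier primary screen, cut at about 38% in these data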;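 note: 100% = cells given the luciferase reporter alone without the COUP-TF2 vector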
The depositor's hits bear a star; ? = inconclusive; . = not tested or not shown; [ ] = dose if it differs, or a comment.

SMILES	NR2F2 inh	aDG glyco act	Gli-Sufu block	GalR3 antag	Env fusion inh	VP16 Luc counter	NR2F2 inh conf
COCC#Cc1ccc2c(c1)O[C@H](CN(C)C(=O)CN(C)C)[C@H](C)CN([C@H](C)CO)S2(=O)=O	.	.	.	.	-18[16.7 µM]	.	.
CNC(=O)c1ccc(NC(=O)C2CCN(c3ncnc4sc(C)c(C)c34)CC2)cc1	44*	0	-1	1	16	-1	13
O=C(C[C@H]1C=C[C@@H](NC(=O)C2CCC2)[C@H](CO)O1)NCCCN1CCOCC1	.	.	.	.	-7[16.7 µM]	.	.
CCOC(=O)N1CCN(C(=O)c2ccccc2NC(=O)c2ccc(C(C)(C)C)cc2)CC1	8	0	-5	-5	1	.	.
C=CC[C@H](CC(=O)N(CCO)Cc1ccccc1)C(=O)N[C@H](COC(=O)[C@@H](CC=C)Cc1ccc(F)cc1)C(C)(C)C	18	0	-2	-4	12	.	.
COc1ccc(S(=O)(=O)N2CCN(CCOc3ccc(Br)cc3)CC2)cc1OC	60*	0	6	-5	9	-13	27
Cc1[nH]c2ccccc2c1/C=N/Nc1nncn1N	92*	0	-6	-3	-41	-70	-35
COc1ccc2c3c([nH]c2c1)[C@@H](CO)N(C(=O)CN(C)C)CC31CN(CC2CCOCC2)C1	.	.	.	.	5[16.7 µM]	.	.
CCCCCN1C=CC(=C2C(=O)c3ccccc3C2=O)C=C1	70*	1	59*	-2	72*	48*	73*
Cc1cc(/C=C2/C(=O)NN(c3ccccc3)C2=O)c(C)n1-c1ccc(O)cc1	57*	-1	-3	0	-397	-42	31
O=C(CN1C(=O)c2ccccc2S1(=O)=O)c1ccc2c(c1)OCCO2	89*	0	94*	-6	84*	83*	99*
C[C@@H]1CN([C@@H](C)CO)C(=O)c2cc(NC(=O)Nc3cccc4ccccc34)ccc2O[C@@H](C)CCCCO[C@@H]1CN(C)S(=O)(=O)c1cn(C)cn1	.	.	.	.	6[16.7 µM]	.	.
COCC(=O)N(C)C[C@H]1Oc2ncc(C#C[C@@H](C)O)cc2C(=O)N([C@@H](C)CO)C[C@H]1C	.	.	.	.	-3[16.7 µM]	.	.
C=C(C)CC1(NC(C)c2ccccc2)CCCCC1 (configuration not stated)	41*	0	37	-4	.	-11	-3
COc1ccc(S(=O)(=O)N(C)C[C@@H]2Oc3c(NC(=O)Nc4cccc5ccccc45)cccc3C(=O)N([C@@H](C)CO)C[C@@H]2C)cc1	.	.	.	.	-39[16.7 µM]	.	.
CCC(=O)N(C)C[C@H]1Oc2cc(C#CCOC)ccc2S(=O)(=O)N([C@@H](C)CO)C[C@H]1C	.	.	.	.	9[16.7 µM]	.	.
C[C@H]1CN([C@@H](C)CO)C(=O)c2cc(NC(=O)C3CC3)ccc2O[C@H]1CN(C)Cc1ccc(C(F)(F)F)cc1	.	.	.	.	-6[16.7 µM]	.	.
COc1cccc(CN(C)C(=O)c2cc(COc3ccc(-n4cncn4)cc3)on2)c1	38*	1	49	-2	4	-4	-1
CN(C)CC(=O)Nc1ccc2c(c1)[C@H]1C[C@H](CC(=O)NCCc3ccccc3)O[C@H](CO)[C@H]1O2	.	.	.	.	54[16.7 µM]	.	.
O=C(O)c1ccc2nc(-c3ccccc3)sc2c1	-8	0	-57	-5	44	.	.
Cc1ccc(NC(=O)Cc2n[nH]c(=O)c3ccccc23)cc1S(=O)(=O)N1CCCCCC1	38*	0	41	-4	-7	-2	17
C[C@H]1CN([C@@H](C)CO)C(=O)c2cc(C#Cc3cccnc3)cnc2O[C@H]1CN(C)C(=O)CC1CC1	.	.	.	.	4[16.7 µM]	.	.
Cc1ccccc1C(=O)Nc1ccc(S(=O)(=O)Nc2onc(C)c2C)cc1	-16	0	8	-4	11	.	.
C[C@@H]1CN([C@@H](C)CO)S(=O)(=O)c2ccc(C#CCN(C)C)cc2O[C@H]1CN(C)Cc1ccc(F)cc1	.	.	.	.	-9[16.7 µM]	.	.
COc1ccc(C(=O)NNC(=O)c2ccccn2)cc1	46*	0	-54	-5	62*	-112	-64
SMILES	NR2F2 inh	aDG glyco act	Gli-Sufu block	GalR3 antag	Env fusion inh	VP16 Luc counter	NR2F2 inh conf
O=C(CN1C(=O)c2ccccc2S1(=O)=O)c1ccc2c(c1)OCCCO2	100*	0	96*	-1	91*	93*	109*
CN(C)CC(=O)N[C@H]1CC[C@H](CCn2cc(C3CC3)nn2)O[C@H]1CO	.	.	.	.	13[16.7 µM]	.	.
O=C(Nc1cc(Sc2ccccn2)cc([N+](=O)[O-])c1)c1cccc(F)c1	42*	0	22	1	19	-1	19
O=C(O)C[C@H]1C[C@H]2c3cc(NC(=O)NC4CCCCC4)ccc3O[C@H]2[C@@H](CO)O1	.	.	.	.	2[16.7 µM]	.	.
O=C(NCCCc1ccccc1)C1CCN(c2nc(-c3ccc(Br)cc3)cs2)CC1	37*	.	.	.	.	-1	1
O=C(Nc1ccc(Cl)cc1)c1csc(COCCO)n1	4	0	.	-4	-19	.	.
CC(C)(C)CCNc1nc(-c2ccccn2)nnc1-c1ccccc1	52*	.	.	.	.	4	14
CCCCCCCCN1C(=O)[C@@H](CC(=O)NCc2cccs2)C[C@@]2(C(=O)OC)C1=C[C@H](C(C)(C)C)O[C@@H]2C	-15	.	.	-5	?	.	.
O=C(Nc1ccccc1)N[C@H]1CC[C@@H](CCn2cc(C3(O)CCCC3)nn2)O[C@H]1CO	.	.	.	.	8[16.7 µM]	.	.
Nc1ccc(Oc2cccc(Oc3ccc(N)cc3)c2)cc1	77*	0	34	-1	31	77*	74*
COc1ccc(NC(=O)O[C@H](c2ccc(OCCO)cc2)[C@@H](C)CCO)cc1	.	.	.	.	2[16.7 µM]	.	.
CC(=O)N1CCSc2ccc(S(=O)(=O)Nc3cccc(C)c3)cc21	37*	0	17	-10	8	-5	7
CCN1/C(=C/c2cccc[n+]2C)Sc2ccc(OC)cc21	77*	0	77*	-9	20	-4	46*
CCOC(=O)C1CCN(CC(=O)Nc2c(C(=O)OC)[nH]c3ccccc23)CC1	27	.	.	-2	?	.	.
O=S(=O)(NC1CCCC1)c1ccc(S(=O)(=O)N2CCc3ccccc32)cc1	40*	3	47	-6	.	-4	10
O=C(Nc1ccc(F)cc1)N[C@@H]1CC[C@@H](CCn2cc(C3(O)CCCC3)nn2)O[C@@H]1CO	.	.	.	.	-8[16.7 µM]	.	.

Bioassay records as filed in PubChem BioAssay.
